Data taken from PubChem BioAssay (EPA / NIEHS).
Active and inactive are the calls of the source. Rule for the calls: active = hit-call score of the fitted dose curve at least 0.9, where 1 is the maximum; inactive = score below 0.9.

Read-out: NAD(P)H dehydrogenase [quinone] 1 (NQO1), NQO1 (gene 1728)
Assay: LTEA_HepaRG_NQO1: Life Technologies and Expression Analysis (LTEA) Assay for NAD(P)H dehydrogenase [quinone] 1 (NQO1) using HepaRG (AID 2283526)
Details: mRNA level, 48 h; actives raise or lower the signal
Experimental: LTEA_HepaRG is a cell based, multiplexed-readout assay that uses HepaRG, a human liver cell line, with measurements taken at 48 hours after chemical dosing on a 96-well plate.LTEA_HepaRG_NQO1 is one of 102 assay component(s) measured in the LTEA HepaRG cell culture assay. It is a marker of Diseases associated with NQO1 include Tardive Dyskinesia and Childhood Leukemia.Data from the assay component LTEA_HepaRG_NQO1 was analyzed into 1 endpoint. This assay endpoint, LTEA_HepaRG_NQO1, was analyzed with bidirectional fitting relative to DMSO as the negative control and baseline of activity. Using a type of inducible reporter, measures of mRNA induction for gain or loss-of-signal activity can be used to understand regulation of transcription factor activity. To generalize the intended target to other relatable targets, this assay endpoint is annotated to the oxidoreductase intended target family, where the subfamily is quinone-acceptor.
A total of 1060 chemcials from the ToxCast library were tested in eight-point concentration-response experiments. Cell culture and cytotoxicity assays were conducted at Thermo Fisher Scientific's Custom Services facility (Madison, WI). A single lot of human HepaRG cells (Thermo Fisher Scientific, Frederick, MD) was used for the cell culture experiments. 96-well format collagen type I coated plates of human HepaRG cells were prepared using established methods. Briefly, cryopreserved HepaRG cells were thawed, plated at a density of approximately 100,000 cells/well in HepaRG Thaw, Plate, and General Purpose media (HPRG770, Thermo Fisher Scientific), and incubated for 48 hours. 0.5% DMSO was selected as vehicle control to balance the requisite need of DMSO in HepaRG cultures to maintain differentiation (for example, baseline metabolism, proportions of hepatocytes vs. cholangiocytes), while enabling further hepatic receptor pathway activation (for example, PXR and CAR) in response to chemical exposure. 48 hours after plating, the culture medium was replaced with HepaRG Serum-Free Incudtion Media. Cells were exposed to each test chemical in duplicate and maintained in CO2 incubators for another 48 hours. Chemical plates were thawed to room temperature and 200x concentrations of treatment groups were prepared. 8-point conentration-reponse curves were made with the highest exposure at 100 uM, followed by half-log dilutions, all in 0.5% DMSO. Each test plate contained variouse controls, induction positive controls (1mM phenobarbital), cytotoxicity positive controls ([…] aflatoxin B1), vehicle controls (0.5% DMSO), and total lysis controls (0.5% DMSO). Cell morphology images were taken using an Essen IncuCyte FLR automated microscope, with six 96-well plates imaged in about 24 minutes. Images were captured and exported and JPEG files. Spent culture media was transfered to black-well plates for the LDH assay, and remaining media was sorted at -80 C for later use. Cells were treated with RLT buffer and frozen until shipped for gene expression analysis. Total RNA was isolated from the cell suspension in 75 uL of Buffer RLT (Qiagen, Germantown, MD 20874) by Quintiles/Expression Analysis (Durham, NC) using a custom isolation procedure. Total RNA from each plate well was transferred to a preamplification plate. Fluidigm's 96.96 Dynamic ArrayTM (Fluidigm, Amsterdam, the Netherlands) technology was used for gene expression analyses by quantitative reverse transcription polymerase chain reaction (qRT-PCR, performed by Quintiles/Expression Analysis, Durham, NC)89. Standard TaqManTM Assays (Applied Biosystems/ThermoFisher Scientific, Foster City, CA) were used to assess the expression of 93 genes selected based on their selectivity and sensitivity to important hepatic receptors known to be modulated by environmental chemicals; importance in human hepatocyte functionality; and hepatotoxicity. […]

Question: How did the outcome turn out when `CC(C)OC(=O)C(C)(C)Oc1ccc(C(=O)c2ccc(Cl)cc2)cc1` was run?
Answer: inactive

Question: For `COc1ccc(C(=O)Nc2nc3ccccc3c(NCc3ccccc3)c2C#N)cc1`, which outcome is on record?
Answer: inactive

Question: Which outcome does the source give for `CC(C)c1cccc(C(C)C)c1` here?
Answer: inactive

Question: How did the outcome turn out when `c1ccc2occc2c1` was run?
Answer: inactive

Question: With `Cc1cc(SC2=C(O)C[C@@](CCc3ccc(N)cc3)(C(C)C)OC2=O)c(C(C)(C)C)cc1CO` as the compound, how does the outcome read?
Answer: inactive

Question: With `O=C(O)c1[nH]n(-c2ccc(S(=O)(=O)O)cc2)c(=O)c1N=Nc1ccc(S(=O)(=O)O)cc1` as the compound, how does the outcome read?
Answer: inactive

Question: `C/C=C/c1ccc(OC)cc1` was tested. Which outcome did it give?
Answer: inactive

Question: `CCCCc1nc2cccnc2n1Cc1ccc(-c2ccccc2-c2nnn[nH]2)cc1` was tested. Which outcome did it give?
Answer: inactive

Question: For `O=C(Oc1ccccc1)c1cccc(C(=O)Oc2ccccc2)c1`, which outcome is on record?
Answer: inactive

Question: For `O=C(O)c1cccnc1`, which outcome is on record?
Answer: inactive

Question: Which outcome does the source give for `Oc1ccccc1O` here?
Answer: inactive

Question: For `CCCCCCC(C=O)=Cc1ccccc1`, which outcome is on record?
Answer: inactive

Question: Which outcome does the source give for `CCCC(=O)O` here?
Answer: inactive

Question: `COC(=O)CCCC(=O)OC` was tested. Which outcome did it give?
Answer: inactive

Question: How did the outcome turn out when `O=NO` was run?
Answer: inactive

Question: For `CC(C)(C)c1ccccc1`, which outcome is on record?
Answer: inactive

Question: How did the outcome turn out when `Cc1ccc(C(C)(C)C)c(O)c1` was run?
Answer: inactive

Question: How did the AC50 turn out when `CS(=O)(=O)c1ccc([C@@H](C[C@H]2CCC(=O)C2)C(=O)Nc2cnccn2)cc1Cl` was run?
Answer: 17.9 µM (active)

Question: `C=CCc1ccc(OC)c(OC)c1` was tested. Which outcome did it give?
Answer: inactive

Question: Which outcome does the source give for `CCCCCCC(CCCCCCCCCCC(=O)OCC(COC(C)=O)OC(C)=O)OC(C)=O` (stereo not given) here?
Answer: inactive

Question: How did the outcome turn out when `O=C(O)CC(O)(CC(=O)O)C(=O)O` was run?
Answer: inactive

Question: How did the outcome turn out when `O=C(NS(=O)(=O)/C=C/c1cccs1)c1ccc(F)cc1Br` was run?
Answer: inactive

Question: Which outcome does the source give for `COC(=O)CCC(=O)OC` here?
Answer: inactive

Question: Which outcome does the source give for `Cn1cnc2c1c(=O)[nH]c(=O)n2C` here?
Answer: inactive

Question: For `CO[C@@H]1COCC[C@@H]1N[C@@H]1CC[C@@](C(=O)N2CCc3ncc(C(F)(F)F)cc3C2)(C(C)C)C1`, which outcome is on record?
Answer: inactive

Question: With `CCc1nc(N)nc(N)c1-c1ccc(Cl)cc1` as the compound, how does the outcome read?
Answer: inactive

Question: How did the outcome turn out when `CC1(C)C(=O)NC(=O)N1CO` was run?
Answer: inactive

Question: `CCc1cc(C2=C(C(=O)O)N(c3ccccc3C(F)(F)F)S(=O)(=O)c3ccccc32)cc2c1OCO2` was tested. Which outcome did it give?
Answer: inactive

Question: `C=CCCCCCCCCCCCC` was tested. Which outcome did it give?
Answer: inactive

Question: With `CCCCC(CC)COP(=O)(OCC(CC)CCCC)OCC(CC)CCCC` (stereo not given) as the compound, how does the outcome read?
Answer: inactive

Question: `CSc1ccc(Oc2ccc(S(N)(=O)=O)cc2CN(C)C)cc1C` was tested. Which outcome did it give?
Answer: inactive

Question: Which outcome does the source give for `O=Cc1ccccc1C=O` here?
Answer: inactive

Question: Which outcome does the source give for `Cc1ccc(-c2cc(C(F)(F)F)nn2-c2ccc(S(N)(=O)=O)cc2)cc1` here?
Answer: inactive

Question: `NC1CCCCC1` was tested. Which outcome did it give?
Answer: inactive

Question: How did the AC50 turn out when `CN(C)C(=O)NC1(c2ccccc2)CCN(CCC[C@]2(c3ccc(Cl)c(Cl)c3)CCCN(C(=O)c3ccccc3)C2)CC1` was run?
Answer: 21.7 µM (active)

Question: With `Nc1nc(Cl)nc2c1ncn2[C@H]1C[C@H](O)[C@@H](CO)O1` as the compound, how does the outcome read?
Answer: inactive

Question: `CCCCOC(=O)CCCCC(=O)OCCCC` was tested. Which outcome did it give?
Answer: inactive

Question: How did the outcome turn out when `Cc1cc(Cc2ccc(N)c(C)c2)ccc1N` was run?
Answer: inactive

Question: How did the outcome turn out when `OCC(O)CO` was run?
Answer: inactive

Question: How did the outcome turn out when `O=[Si]=O` was run?
Answer: inactive
